Experimental data as given in ChEMBL document CHEMBL3988442, “University of Dundee, Small-Polar-MMV Screening Library” (2021).
For some of these results: Results with a measured potency or affinity are listed apart.

Tests used:
Parameters in all cases: scale not given: direction of the effect not stated beside the values
[1] = target: Protein translocase subunit SecA (Escherichia coli (strain K12)) (UniProt P10408); assay: Assay to Identify E. coli SecA ATPase Inhibitors; type: functional; conditions: 30 µM
Sequence of Protein translocase subunit SecA (Escherichia coli (strain K12)) (P10408 whole entry): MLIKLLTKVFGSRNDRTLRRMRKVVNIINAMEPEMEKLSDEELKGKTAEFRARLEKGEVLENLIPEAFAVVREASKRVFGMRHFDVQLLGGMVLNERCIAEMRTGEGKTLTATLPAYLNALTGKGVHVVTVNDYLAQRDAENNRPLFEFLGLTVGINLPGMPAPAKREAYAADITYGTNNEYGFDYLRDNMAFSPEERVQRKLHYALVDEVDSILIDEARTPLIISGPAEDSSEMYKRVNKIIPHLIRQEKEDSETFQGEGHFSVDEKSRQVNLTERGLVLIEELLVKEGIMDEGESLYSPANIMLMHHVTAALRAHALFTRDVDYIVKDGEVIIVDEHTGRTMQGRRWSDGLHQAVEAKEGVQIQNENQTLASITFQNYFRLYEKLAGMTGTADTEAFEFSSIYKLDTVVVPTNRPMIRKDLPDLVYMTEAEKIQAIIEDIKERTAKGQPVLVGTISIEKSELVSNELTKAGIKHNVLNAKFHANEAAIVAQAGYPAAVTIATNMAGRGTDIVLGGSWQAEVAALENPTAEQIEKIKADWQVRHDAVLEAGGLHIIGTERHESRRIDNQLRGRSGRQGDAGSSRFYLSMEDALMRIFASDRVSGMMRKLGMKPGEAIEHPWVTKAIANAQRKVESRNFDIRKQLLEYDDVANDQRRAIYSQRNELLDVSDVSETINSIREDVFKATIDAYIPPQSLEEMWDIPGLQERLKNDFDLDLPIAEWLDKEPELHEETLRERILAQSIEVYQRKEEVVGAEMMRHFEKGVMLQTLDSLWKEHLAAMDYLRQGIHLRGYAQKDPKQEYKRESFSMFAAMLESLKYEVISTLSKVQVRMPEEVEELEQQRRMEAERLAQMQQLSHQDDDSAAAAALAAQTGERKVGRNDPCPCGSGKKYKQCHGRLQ

[2] = target: T1, Ubiquitin-activating enzyme e1, putative (Leishmania donovani (strain BPK282A1)) (UniProt E9BSI1); assay: Leishmania donovani Ubiquitin Activating Enzyme (LdE1); type: functional; conditions: 30 µM
T1 sequence (whole entry): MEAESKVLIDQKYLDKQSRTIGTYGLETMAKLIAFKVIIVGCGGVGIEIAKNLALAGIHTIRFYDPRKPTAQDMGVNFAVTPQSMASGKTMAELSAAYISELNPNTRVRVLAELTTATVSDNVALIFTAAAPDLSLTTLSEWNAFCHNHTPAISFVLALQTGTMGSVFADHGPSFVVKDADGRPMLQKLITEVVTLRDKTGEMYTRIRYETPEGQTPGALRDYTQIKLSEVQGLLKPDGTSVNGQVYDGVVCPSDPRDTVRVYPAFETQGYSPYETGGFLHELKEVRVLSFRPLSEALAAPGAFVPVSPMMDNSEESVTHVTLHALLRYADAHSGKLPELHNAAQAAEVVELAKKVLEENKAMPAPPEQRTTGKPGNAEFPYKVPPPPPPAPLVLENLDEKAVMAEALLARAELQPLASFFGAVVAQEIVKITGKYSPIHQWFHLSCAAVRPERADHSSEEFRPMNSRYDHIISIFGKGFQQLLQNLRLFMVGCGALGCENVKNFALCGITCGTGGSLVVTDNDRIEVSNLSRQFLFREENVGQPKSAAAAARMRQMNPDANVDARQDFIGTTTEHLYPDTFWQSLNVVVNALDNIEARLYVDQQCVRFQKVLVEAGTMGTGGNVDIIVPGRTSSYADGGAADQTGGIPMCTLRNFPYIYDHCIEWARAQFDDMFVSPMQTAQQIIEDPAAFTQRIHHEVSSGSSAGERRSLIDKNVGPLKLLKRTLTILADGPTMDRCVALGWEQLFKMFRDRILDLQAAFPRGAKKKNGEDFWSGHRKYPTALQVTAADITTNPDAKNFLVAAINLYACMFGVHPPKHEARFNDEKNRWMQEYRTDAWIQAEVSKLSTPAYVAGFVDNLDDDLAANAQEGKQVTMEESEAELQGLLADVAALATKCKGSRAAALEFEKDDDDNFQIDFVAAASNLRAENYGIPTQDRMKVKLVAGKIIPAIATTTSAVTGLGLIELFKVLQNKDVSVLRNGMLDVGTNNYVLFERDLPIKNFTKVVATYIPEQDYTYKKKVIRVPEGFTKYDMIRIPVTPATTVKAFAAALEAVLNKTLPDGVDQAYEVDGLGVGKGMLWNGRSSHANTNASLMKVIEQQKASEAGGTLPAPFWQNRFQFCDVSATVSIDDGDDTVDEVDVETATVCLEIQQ

[3] = target: T2, Aspartate--tRNA(Asp/Asn) ligase (Mycobacterium tuberculosis (strain ATCC 25618 / H37Rv)) (UniProt P9WFW3); assay: Assay for Asp RNA synthetase-1 from Mycobacterium tuberculosis; type: functional; conditions: 30 µM; also: in the data most compounds retested in dose-response had high values
T2 sequence (whole entry): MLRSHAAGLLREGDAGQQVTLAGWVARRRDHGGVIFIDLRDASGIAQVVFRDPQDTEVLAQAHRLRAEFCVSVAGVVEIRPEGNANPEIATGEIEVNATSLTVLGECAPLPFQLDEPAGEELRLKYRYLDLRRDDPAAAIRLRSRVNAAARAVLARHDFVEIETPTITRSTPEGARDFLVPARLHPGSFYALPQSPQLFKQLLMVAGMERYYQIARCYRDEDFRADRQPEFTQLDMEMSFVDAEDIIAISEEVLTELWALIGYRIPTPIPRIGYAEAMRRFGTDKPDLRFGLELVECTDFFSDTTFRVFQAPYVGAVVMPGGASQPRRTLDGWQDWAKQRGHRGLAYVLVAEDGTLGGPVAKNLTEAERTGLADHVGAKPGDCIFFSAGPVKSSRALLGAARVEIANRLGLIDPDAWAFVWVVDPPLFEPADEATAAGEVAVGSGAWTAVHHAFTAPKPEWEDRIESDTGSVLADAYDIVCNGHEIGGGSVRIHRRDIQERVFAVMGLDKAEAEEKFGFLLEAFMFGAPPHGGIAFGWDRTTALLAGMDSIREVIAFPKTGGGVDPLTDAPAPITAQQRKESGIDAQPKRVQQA

[4] = target: AMP-activated protein kinase, AMPK (Homo sapiens) (UniProt P54646+O43741+P54619+Q9UGJ0+Q9Y478+Q13131+Q9UGI9); assay: AMP-dependent Kinase enzyme assay. An in vitro enzyme assay that detects ADP turnover that is directly proportional to AMPK activity. This uses naive AMPK that is activated during the assay with MK-8722; type: functional; conditions: 30 µM
[5] = target: Sialic acid-binding Ig-like lectin 9 (Homo sapiens) (UniProt Q9Y336); assay: Hs-Siglec9 ALPHAscreen SOP 20170721; conditions: 10 µM
Sequence of Sialic acid-binding Ig-like lectin 9 (Homo sapiens) (Q9Y336 whole entry): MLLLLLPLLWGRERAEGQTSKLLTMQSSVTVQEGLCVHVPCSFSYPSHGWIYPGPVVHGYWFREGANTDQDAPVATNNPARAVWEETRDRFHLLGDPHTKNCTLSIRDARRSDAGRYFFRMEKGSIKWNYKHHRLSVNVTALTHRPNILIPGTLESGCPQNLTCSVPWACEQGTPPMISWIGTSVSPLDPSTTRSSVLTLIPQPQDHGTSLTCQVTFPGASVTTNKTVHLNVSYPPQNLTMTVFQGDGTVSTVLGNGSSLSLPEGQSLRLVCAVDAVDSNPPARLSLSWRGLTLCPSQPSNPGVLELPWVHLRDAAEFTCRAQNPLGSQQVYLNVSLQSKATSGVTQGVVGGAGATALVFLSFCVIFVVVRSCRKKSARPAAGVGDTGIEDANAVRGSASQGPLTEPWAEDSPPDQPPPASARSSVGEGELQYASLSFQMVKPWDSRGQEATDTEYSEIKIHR

[6] = test system: Trypanosoma cruzi; assay: Trypanosoma cruzi phosphomannomutase and mannose-1-phosphate guanylyltransferase assay; type: functional; conditions: 10 µM
[7] = target: T3, Arginase-2, mitochondrial (Homo sapiens) (UniProt P78540); assay: in vitro enzyme assay to detect the production of urea directly proportional to the activity of Arginase II; type: functional; conditions: 33.3 µM; also: in the data most compounds retested in dose-response had high values
T3 sequence (whole entry): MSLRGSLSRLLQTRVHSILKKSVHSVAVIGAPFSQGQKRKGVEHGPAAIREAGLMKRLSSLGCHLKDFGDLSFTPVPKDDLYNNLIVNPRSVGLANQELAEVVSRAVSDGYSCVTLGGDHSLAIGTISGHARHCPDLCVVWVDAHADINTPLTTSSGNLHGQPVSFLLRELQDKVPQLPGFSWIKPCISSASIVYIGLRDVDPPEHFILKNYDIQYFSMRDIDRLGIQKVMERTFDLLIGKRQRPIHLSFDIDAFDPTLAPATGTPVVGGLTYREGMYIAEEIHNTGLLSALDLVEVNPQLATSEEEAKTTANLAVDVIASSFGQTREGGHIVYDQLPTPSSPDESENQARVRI

[8] = target: T4, Proteasome subunit beta (Trypanosoma cruzi) (UniProt O96673); assay: Trypanosoma cruzi proteasome chymotrypsin-like activity (TcProtChymo) assay.; also: in the data most compounds retested in dose-response had high values; type: functional; conditions: 9.37 µM
T4 sequence (whole entry): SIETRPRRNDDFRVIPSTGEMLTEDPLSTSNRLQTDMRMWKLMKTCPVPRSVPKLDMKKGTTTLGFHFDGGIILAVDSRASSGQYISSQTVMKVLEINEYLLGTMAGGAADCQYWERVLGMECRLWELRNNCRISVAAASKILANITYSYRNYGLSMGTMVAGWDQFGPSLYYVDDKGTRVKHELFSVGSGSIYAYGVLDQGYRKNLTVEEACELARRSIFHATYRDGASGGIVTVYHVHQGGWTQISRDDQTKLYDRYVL

[9] = organism: Homo sapiens; assay: To identify inhibition of the IFN signalling (Jak-Stat) pathway via expression of an eGFP reporter gene under the control of an IFN-stimulated response element (ISRE) containing MxA promoter.; type: functional; conditions: 30 µM
[10] = target: Shiga toxin 2 (Escherichia coli O157:H7) (UniProt P09385+P09386); assay: E. coli 0.157:H7 Shiga Toxin SOP - stx2 screening assay; type: functional; conditions: 30 µM
[11] = target: T5, Tyrosyl-tRNA synthetase, putative (Trypanosoma cruzi (strain CL Brener)) (UniProt Q4DSP6); assay: Trypanosoma cruzi tyrosyl tRNA synthetase (TcYRS) _High Tyrosine SOP; type: functional; conditions: 30 µM; also: in the data most compounds retested in dose-response had high values
T5 sequence (whole entry): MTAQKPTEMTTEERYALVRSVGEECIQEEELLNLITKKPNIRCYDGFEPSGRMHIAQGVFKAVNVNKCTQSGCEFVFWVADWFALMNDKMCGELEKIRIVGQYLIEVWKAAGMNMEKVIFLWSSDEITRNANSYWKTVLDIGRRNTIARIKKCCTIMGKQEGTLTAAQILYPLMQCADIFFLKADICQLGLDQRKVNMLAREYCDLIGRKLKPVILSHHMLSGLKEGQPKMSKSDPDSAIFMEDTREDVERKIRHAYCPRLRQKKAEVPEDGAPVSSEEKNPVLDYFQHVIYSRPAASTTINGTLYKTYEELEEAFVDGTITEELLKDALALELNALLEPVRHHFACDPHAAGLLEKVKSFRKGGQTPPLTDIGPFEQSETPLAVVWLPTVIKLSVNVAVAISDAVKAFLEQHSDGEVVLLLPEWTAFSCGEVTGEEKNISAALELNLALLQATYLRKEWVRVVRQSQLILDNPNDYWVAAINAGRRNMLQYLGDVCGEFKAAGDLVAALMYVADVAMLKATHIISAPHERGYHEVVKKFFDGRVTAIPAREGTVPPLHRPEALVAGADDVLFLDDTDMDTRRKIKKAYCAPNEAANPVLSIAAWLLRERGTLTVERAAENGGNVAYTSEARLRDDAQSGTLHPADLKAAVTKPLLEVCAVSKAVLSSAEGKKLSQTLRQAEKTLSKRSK

[12] = target: T5, Tyrosyl-tRNA synthetase, putative (Trypanosoma cruzi (strain CL Brener)); assay: Trypanosoma cruzi tyrosyl tRNA synthetase (TcYRS) SOP; type: functional; conditions: 30 µM
[13] = target: Chromo domain-containing protein 1 (Saccharomyces cerevisiae (strain ATCC 204508 / S288c) (Baker's yeast)) (UniProt P32657); assay: ScCHD-1 Enzyme Inhibition Assay; type: functional; conditions: 30 µM; also: in the data most compounds retested in dose-response had high values
Sequence of Chromo domain-containing protein 1 (Saccharomyces cerevisiae (strain ATCC 204508 / S288c) (Baker's yeast)) (P32657 whole entry, the tested form may be a part): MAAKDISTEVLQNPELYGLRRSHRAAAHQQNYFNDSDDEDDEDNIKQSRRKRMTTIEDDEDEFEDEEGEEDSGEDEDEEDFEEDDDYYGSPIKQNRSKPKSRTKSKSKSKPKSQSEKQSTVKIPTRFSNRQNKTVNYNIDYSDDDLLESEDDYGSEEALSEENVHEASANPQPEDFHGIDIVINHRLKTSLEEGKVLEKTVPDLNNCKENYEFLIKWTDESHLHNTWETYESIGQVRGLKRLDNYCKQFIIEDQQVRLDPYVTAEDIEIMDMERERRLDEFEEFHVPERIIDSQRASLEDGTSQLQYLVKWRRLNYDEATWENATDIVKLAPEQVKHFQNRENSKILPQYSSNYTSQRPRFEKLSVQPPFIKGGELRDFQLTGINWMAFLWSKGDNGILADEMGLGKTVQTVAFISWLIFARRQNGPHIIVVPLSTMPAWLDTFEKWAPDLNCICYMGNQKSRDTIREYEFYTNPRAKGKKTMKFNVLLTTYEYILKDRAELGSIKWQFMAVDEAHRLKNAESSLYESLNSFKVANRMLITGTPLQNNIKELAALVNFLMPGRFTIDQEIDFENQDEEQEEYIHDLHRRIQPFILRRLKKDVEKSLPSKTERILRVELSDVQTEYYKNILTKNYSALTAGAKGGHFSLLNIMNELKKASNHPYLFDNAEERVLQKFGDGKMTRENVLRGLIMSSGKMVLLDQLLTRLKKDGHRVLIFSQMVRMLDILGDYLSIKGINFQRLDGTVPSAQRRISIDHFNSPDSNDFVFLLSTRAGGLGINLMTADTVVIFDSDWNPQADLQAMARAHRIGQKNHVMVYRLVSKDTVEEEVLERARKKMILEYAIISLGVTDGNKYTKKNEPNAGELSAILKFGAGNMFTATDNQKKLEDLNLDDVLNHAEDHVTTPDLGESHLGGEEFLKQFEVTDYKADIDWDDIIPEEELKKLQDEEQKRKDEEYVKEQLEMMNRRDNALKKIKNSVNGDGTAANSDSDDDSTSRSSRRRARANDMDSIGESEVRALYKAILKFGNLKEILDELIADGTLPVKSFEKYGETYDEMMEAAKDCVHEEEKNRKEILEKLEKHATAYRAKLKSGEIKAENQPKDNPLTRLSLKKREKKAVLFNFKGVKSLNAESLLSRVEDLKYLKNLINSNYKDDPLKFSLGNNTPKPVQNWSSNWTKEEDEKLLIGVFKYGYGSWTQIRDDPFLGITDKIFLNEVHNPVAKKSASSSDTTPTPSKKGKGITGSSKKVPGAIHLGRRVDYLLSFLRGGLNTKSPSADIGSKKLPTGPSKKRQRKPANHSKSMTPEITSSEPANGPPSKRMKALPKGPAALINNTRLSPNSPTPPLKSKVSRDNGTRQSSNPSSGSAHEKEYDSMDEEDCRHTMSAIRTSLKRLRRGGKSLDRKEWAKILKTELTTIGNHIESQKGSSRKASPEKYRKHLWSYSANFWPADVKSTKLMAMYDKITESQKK

| Structure (SMILES) | Percent Effect [1] [%] | Percent Effect [2] [%] | Percent Effect [3] [%] | Percent Effect [4] [%] | Percent Effect [5] [%] | Percent Effect [6] [%] | Percent Effect [7] [%] | Percent Effect [8] [%] | Percent Effect [9] [%] | Percent Effect [10] [%] | Percent Effect [11] [%] | Percent Effect [12] [%] | Percent Effect [13] [%] |
| --- | --- | --- | --- | --- | --- | --- | --- | --- | --- | --- | --- | --- | --- |
| Cc1ccc(CC(=O)N2CCN(CC(O)c3ccccc3)CC2)cn1 (stereo unspecified) | 1.4 | 5.26 | 1.83 | -2.25 | 3.56 | 5.83 | 5.75 | 1.5 | -4.04 | 2.79 | 5.39 | 17.1 | -5.71 |
| CN1CCC2(COCc3cnc(N4CCOCC4)nc32)C1 (stereo unspecified) | -1.86 | -1.33 | -1.51 | 5.52 | 4.35 | -1.18 | -0.528 | 5.36 | -2.62 | -6.09 | 0 | -5.13 | -1.41 |
| CCNC(=O)NC(=O)CNC1(c2noc(C)n2)CCCCC1 | -8.65 | 15.8 | 0.329 | -3.69 | -6.42 | 6.91 | -5.92 | 8.34 | 6.39 | 4.43 | 3.19 | -7.79 | -19.2 |
| O=C(NC[C@]12COC[C@H]1CN(Cc1ccncc1)C2)c1ccco1 | -2.11 | 13.3 | -0.368 | 7.09 | 2.99 | -2.17 | 4.43 | 12.8 | 7.74 | -4.6 | 10.6 | 21.8 | -2.5 |
| O=C(COc1cccc(F)c1)N1C[C@@H](O)[C@H](N2CCCC2)C1 | 0.584 | 4.05 | -0.878 | 10.1 | 2.64 | 4.94 | 0.696 | 7.33 | -0.848 | -11.4 | 0 | -3.9 | -18.1 |
| NC(=O)N1C[C@H]2CN(Cc3nccs3)C[C@H]2C1 | 0.982 | 10.8 | 2.58 | 9.05 | -13 | -3.62 | 1.59 | 16.6 | 5.62 | -3.75 | 3.24 | 12.8 | -3.89 |
| O=C(COc1ccccc1)N1C[C@@H](O)[C@H](N2CCCC2)C1 | 0.635 | 9.46 | -7.13 | 3.56 | -3.46 | 3.36 | -6.26 | 10.8 | 1.48 | -14.2 | -1.07 | 3.9 | -22 |
